This is a sample that favours compounds with a hit; in the whole collection about 4.3% have one here.
NR3A LBD binder – NR3A (human) ligand-binding domain modulation | 340,000 tested, 2.5% active | Tm shift relative to glycine control, % at 25 µM | NR3A LBD differential scanning fluorimetry, Tm shift; 0% = protein alone, 100% = glycine-bound protein;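 active means melting temperature shift of at least 10% of the positive control shift, at one fixed dose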
NALP1 inh – inhibitors of NALP1 inflammasome in yeast; S. cerevisiae NALP1/ASC/caspase-1 growth, X-gal OD620, 72 h; inhibition, % at 10 µM; 280,000 tested, 0.61% active; in the data active means inhibition mostly above about 24%, no sharp cut-off; inactive means mostly below about 32%
dFosB activator – enhances mouse delta FosB homodimer DNA binding; purified delta FosB, TAMRA-CDK5 oligo fluorescence polarization; percent of positive-control signal above neutral wells; activation, % at 25 µM; 340,000 tested, 0.99% active;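 active means mean activation above about 17%, with every replicate also reaching it, limit read from the data, passing the limit was not always enough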
Target sequence (P13346 whole entry, looked up): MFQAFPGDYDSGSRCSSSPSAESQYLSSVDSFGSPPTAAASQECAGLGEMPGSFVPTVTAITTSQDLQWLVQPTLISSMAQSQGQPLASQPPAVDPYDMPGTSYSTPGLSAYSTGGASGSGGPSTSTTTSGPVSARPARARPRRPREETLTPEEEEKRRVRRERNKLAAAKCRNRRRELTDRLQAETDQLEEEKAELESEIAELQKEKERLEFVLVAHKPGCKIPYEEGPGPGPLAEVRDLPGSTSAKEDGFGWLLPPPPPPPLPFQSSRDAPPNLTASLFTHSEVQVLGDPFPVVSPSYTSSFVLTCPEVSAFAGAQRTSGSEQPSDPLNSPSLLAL
UBC13 polyUb – inhibitors of human UBC13 polyubiquitin chain formation | P61088 | TR-FRET | inhibition, % at 20 µM | 330,000 tested, 0.47% active | AID 485273; in the data active means inhibition above about 45%, passing the limit was not always enough
Target sequence (P61088 whole entry, looked up): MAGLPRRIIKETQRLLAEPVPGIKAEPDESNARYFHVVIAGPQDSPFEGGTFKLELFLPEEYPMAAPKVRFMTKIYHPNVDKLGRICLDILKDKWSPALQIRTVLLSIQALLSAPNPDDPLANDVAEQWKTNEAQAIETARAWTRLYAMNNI
Yeast superoxide – lowers age-related superoxide in aged yeast cells | S. cerevisiae aged cells, superoxide DHE fluorescence; stronger effect = lower value | superoxide response (% of plate mean), % at 10 µM | 330,000 tested, 0.18% active;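 active means superoxide response under a set limit, about three screen SD below normal, cut at about 65% in these data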;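 further: yeast aged for seven days with compound at 30 °C before DHE staining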
Hits are given with their value; 0 = inactive; ? = inconclusive; - = no result given.

SMILES	NR3A LBD binder	NALP1 inh	dFosB activator	UBC13 polyUb	Yeast superoxide
N/C(Cc1ccc(Cl)cc1)=N\OC(=O)C1CCCCC1	0	47.1	0	0	0
C[C@@H]1CN([C@@H](C)CO)C(=O)Cc2cc(NC(=O)Nc3cccc4ccccc34)ccc2O[C@@H]1CN(C)Cc1ccc(C(F)(F)F)cc1	13	-	0	0	0
COc1ccc(NC(=O)Nc2cccc3c2O[C@H](CN(C)C(=O)Nc2ccc(C(F)(F)F)cc2)[C@@H](C)CN([C@H](C)CO)C3=O)cc1	0	-	0	0	0
O=C(COc1ccc2ccccc2c1Br)Nc1ccncc1	13.6	0	0	0	0
O=C(CN(c1cccc(Br)c1)S(=O)(=O)c1ccccc1)N/N=C/c1cc([N+](=O)[O-])ccc1O	13.5	-	0	0	0
COc1ccc(N2CCN(C(=O)CCS(=O)(=O)c3ccc4c(c3)CCN4C(=O)C3CC3)CC2)cc1	0	0	0	0	0
Oc1cccc(/C=C/c2ccc3cccc(O)c3n2)c1	20	0	0	0	0
Cc1cc(C)c(S(=O)(=O)Nc2cc(SCC(=O)O)c(O)c3ccccc23)cc1C	0	49.2	-	-	0
CCCN1CCN(CCCNC(=S)Nc2ccc3nc(N4CCN(CC)CC4)cc(C)c3c2)CC1	0	0	0	0	0
Nc1ccccc1C(=O)/C=C/c1ccc2c(c1)OCO2	0	0	0	0	-
CCOC(=O)C(Oc1ccc2c(-c3ccccc3)cc(=O)oc2c1)c1ccccc1 (stereo unspecified)	10.6	0	0	0	0
Cc1ccc(SCCC(=O)Nc2ccccc2C(=O)NC(C)C)cc1	14	0	0	0	0
COc1ccc(C(=O)O/N=C(\N)c2ccccc2)cc1OC	0	0	0	0	0
Cc1cc(C)c(NC(=O)Cn2nnc(C(=O)Nc3ccc(F)cc3F)c2N)c(C)c1	0	0	25	0	0
Cc1ccc(NC(=O)CCS(=O)(=O)c2cc3[nH]c(=O)c(=O)[nH]c3cc2C)cc1	14.8	0	0	0	0
CN(Cc1ccc(Cl)cc1)C(=O)COC(=O)c1ccc(-c2ccc(O)cc2)cc1	0	-	0	0	0
O=C(Nc1ccccc1C(=O)NC1CCCCC1)c1ccco1	0	0	0	0	0
O=C1NC[C@H](Cc2ccc(O)cc2)N(CC2CCCCC2)C1=O	0	-	0	0	0
O=C(Nc1ccc(-c2csc(Nc3ccccc3)n2)cc1)c1ccccc1	17	0	0	0	0
CC(C)(C)c1ccc(OCC(=O)N2CCN(C=O)CC2)cc1	18	0	0	0	0
COc1ccc(C(=O)Nc2ccc(N3CCOCC3)cc2)cc1S(=O)(=O)N1CCOCC1	0	-	0	0	-
COc1ccc(Cl)cc1NC(=S)NCCc1c[nH]c2ccccc12	28.7	0	0	0	0
CCC(=O)Nc1ccc(C(=O)COC(=O)Cc2ccsc2)cc1	0	-	0	0	0
Nc1nc2nccc(-c3ccc(Cl)cc3)n2n1	0	36	0	0	0
COC(=O)c1sc(NC(=O)CC(C)C)c(C(=O)OC)c1C	21	0	0	0	0
SMILES	NR3A LBD binder	NALP1 inh	dFosB activator	UBC13 polyUb	Yeast superoxide
Cc1ccc(C)c2c1N(Cc1ccccc1)C(=O)C21OCCO1	0	0	0	0	0
COc1cc(/C=N/Nc2ccc([N+](=O)[O-])cc2S(=O)(=O)N2CCOCC2)cc(OC)c1OC	0	0	0	0	0
O=C(CSc1n[nH]c(-c2cccnc2)n1)Nc1cccc(Cl)c1	0	0	0	0	0
Cc1cccc(OCC(=O)N/N=C/c2cn[nH]c2-c2ccc(Cl)c(Cl)c2)c1	27.2	0	0	0	0
CCc1c(C)nc(N)c(C#N)c1-c1ccccc1	0	0	0	0	0
COc1cc(/C=N/NC(=O)CCN2CCN(C)CC2)cc2c1OCO2	11	0	0	0	0
Cc1cccc(C(=O)OC(C)C(=O)NCC2CCCCC2)c1O (stereo unspecified)	0	-	0	?	0
COC(=O)c1ccc(N/C=C/C(=O)c2ccccc2)cc1	0	0	0	0	0
CC(=O)Nc1ccc(S(=O)(=O)N2CN(c3ccc(C)cc3)c3nc4ccccc4nc32)cc1	16	0	0	0	0
O=C(COc1ccc2ccccc2c1Br)NC(=S)Nc1cccc(CO)c1	34.2	0	0	0	0
COc1ccc(OCC(=O)NC2CCCN(Cc3ccc(Cl)cc3)C2)cc1 (stereo unspecified)	0	0	0	0	0
CCCNC(=O)c1oc2ccc3c(c2c1C)C(=O)CC(C)(C)O3	633	0	0	0	0
Cc1cccc(C(=O)N2CCN(Cc3nc4sc5c(c4c(=O)[nH]3)CCCC5)CC2)c1	0	0	0	0	0
COc1ccc(OCC(=O)NS(=O)(=O)c2ccc(Cl)cc2)cc1	0	0	0	0	0
COc1ccc(CCNC(=O)CCCn2c(SCC(N)=O)nc3cc4c(cc3c2=O)OCO4)cc1OC	-	0	-	0	0
Oc1ccccc1-c1cc(-c2ccc3c(c2)OCCO3)n[nH]1	16	0	0	0	0
CN(C)CCNC(=O)c1ccc(Sc2ccc(Br)cc2)c([N+](=O)[O-])c1	0	0	0	0	0
C(=N\N=C\c1ccccc1)/c1ccccc1	0	36	0	0	0
COc1cc(CCCN2C(=S)NC[C@H]2Cc2ccc(O)cc2)cc(OC)c1OC	0	0	0	0	0
Cc1sc2nc3n(c(=O)c2c1C)CCCS3	18	0	0	0	0
Cc1nn(CC(=O)NCCCN2C(C)CCCC2C)c(=O)c2cc3occc3n12 (stereo unspecified)	0	0	0	0	0
CCOC(=O)CNC(=O)CNC(=O)Cn1ccc2ccccc2c1=O	0	40	0	0	0
COc1ccc(C(=O)NCC(=O)OCC(=O)N2CC(C)OC(C)C2)cc1OC (stereo unspecified)	0	-	0	0	0
Cc1cc(N/N=C/c2ccc(O)cc2)c2cccc(C)c2n1	12.1	0	104.8	0	0
O=C(/C=C\c1cn(-c2ccccc2)nc1-c1ccccc1)Nc1nccs1	27.5	0	0	0	0
SMILES	NR3A LBD binder	NALP1 inh	dFosB activator	UBC13 polyUb	Yeast superoxide
COc1ccc(CCNC(=O)CN2C(=O)NC(Cc3c[nH]c4ccccc34)C2=O)cc1 (stereo unspecified)	24.9	0	0	0	0
CC(C)(C)c1ccc(NC(=O)CSc2nnc(-c3n[nH]c4ccccc34)o2)cc1	175	0	0	0	0
CC(C)Nc1nc(-c2cccnc2)nc(-c2ccc(Cl)cc2)c1C#N	0	0	0	0	0
Cc1nc2c(sc(=S)n2Cc2ccco2)c(=O)n1CC(=O)Nc1ccccc1Cl	0	0	56	0	0
O=C(Nc1ccc(Cl)cc1)c1ccc(-c2ccccn2)s1	31	-	0	0	0
Cc1[nH]n(-c2ccccc2)c(=S)c1C=Nc1ccc([N+](=O)[O-])cc1	23	0	0	-	0
CCNC(=S)N(CCCN(C)C)Cc1cc2cc3c(cc2[nH]c1=O)OCCO3	0	0	0	0	0
CCOc1ccccc1NC(=O)CC1(CC(=O)N2CCOCC2)CCCC1	13	-	0	0	-
Cc1cc(NC(=O)/C=C/c2ccccc2Cl)n(-c2nc3ccccc3[nH]2)n1	16	-	0	0	0

Bioassay records from PubChem.
